Test results from the supplement of paper PMC4709259.
Counter-ions that a name gives are not always drawn. ± gives the standard deviation.

Experiments:
Jurkat [1] = assay: mean cell size (FSC-A) relative to DMSO control (fraction of control); higher = larger cells; conditions: 48 h
Procedure, shortened: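 Jurkat cells at 600 cells/µl were incubated for 1 h and then treated for 48h with the Enzo Screen-Well FDA Approved Drug Library v2.0 at 25µM, with DMSO at 0.9% (v/v) final. Compounds that reduced counts below 20% of controls were retested in 10-fold dilutions down to 25nM. Cell count and mean cell size, taken as forward scatter area, were measured by flow cytometry relative to solvent-only controls. Each plate carried 6-12 controls, and values are means of 3 biological replicates.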

Jurkat [2] = assay: cell count relative to DMSO control (fraction of control); higher = more cells (less growth inhibition); conditions: 48 h

| Structure (SMILES) | mean cell size (Jurkat [1]) | cell count (Jurkat [2]) |
| --- | --- | --- |
| C#C[C@]1(O)CC[C@H]2[C@@H]3CCC4=CCCC[C@@H]4[C@H]3C(=C)C[C@@]21CC [Desogestrel] (concentration: 25 µM) | 0.943 ± 0.018 | 1.03 ± 0.027 |
| C[C@@H](c1ncncc1F)[C@](O)(Cn1cncn1)c1ccc(F)cc1F [Voriconazole] (concentration: 25 µM) | 0.963 ± 0.043 | 0.682 ± 0.1 |
| NNc1nncc2ccccc12 [Hydralazine·HCl] (concentration: 25 µM) | 0.98 ± 0.075 | 0.537 ± 0.045 |
| CCc1cc(C(N)=S)ccn1 [Ethionamide] (concentration: 25 µM) | 1.05 ± 0.03 | 1.05 ± 0.1 |
| Clc1cccc(Cl)c1NC1=NCCN1 [Clonidine·HCl] (concentration: 25 µM) | 0.931 ± 0.049 | 0.224 ± 0.083 |
| C[C@]12CC[C@@H]3c4ccc(OS(=O)(=O)O)cc4CC[C@H]3[C@@H]1CCC2=O [Estropipate] (concentration: 25 µM) | 1.06 ± 0.069 | 0.747 ± 0.21 |
| CN(C)CCCN1c2ccccc2CCc2ccc(Cl)cc21 [Clomipramine·HCl] (concentration: 25 µM) | 0.961 ± 0.035 | 0.4539 ± 0.0031 |
| CC[C@@H]([C@H](C)O)n1ncn(-c2ccc(N3CCN(c4ccc(OC[C@@H]5CO[C@@](Cn6cncn6)(c6ccc(F)cc6F)C5)cc4)CC3)cc2)c1=O [Posaconazole] (concentration: 25 µM) | 1.02 ± 0.032 | 1.016 ± 0.0028 |
| CCCCNc1cc(C(=O)O)cc(S(N)(=O)=O)c1Oc1ccccc1 [Bumetanide] (concentration: 25 µM) | 0.952 ± 0.015 | 0.863 ± 0.022 |
| NCCCC(N)(C(=O)O)C(F)F (stereo not given) [Eflornithine·HCl] (concentration: 25 µM) | 0.958 ± 0.019 | 0.985 ± 0.073 |
| CCC1=C(C)CN(C(=O)NCCc2ccc(S(=O)(=O)NC(=O)N[C@H]3CC[C@H](C)CC3)cc2)C1=O [Glimepiride] (concentration: 25 µM) | 0.94 ± 0.02 | 0.859 ± 0.076 |
| Clc1ccc(C(Cn2ccnc2)OCc2csc3c(Cl)cccc23)c(Cl)c1 (stereo not given) [Sertaconazole] (concentration: 25 µM) | 1.04 ± 0.05 | 0.801 ± 0.11 |
| CCN(CCO)CCCC(C)Nc1ccnc2cc(Cl)ccc12 (stereo not given) [Hydroxychloroquine Sulfate] (concentration: 25 µM) | 0.948 ± 0.013 | 1.03 ± 0.11 |
| O=C(O)P(=O)(O)O [Foscarnet·Na (Sodium Phosphonoformate Tribasic Hexahydrate)] (concentration: 25 µM) | 0.936 ± 0.065 | 0.59 ± 0.027 |
| COCCCOc1ccnc(C[S+]([O-])c2nc3ccccc3[nH]2)c1C (stereo not given) [Rabeprazole·Na] (concentration: 25 µM) | 0.923 ± 0.02 | 0.523 ± 0.06 |
| CC1(C)S[C@@H]2[C@H](NC(=O)[C@H](N)c3ccc(O)cc3)C(=O)N2[C@H]1C(=O)O [Amoxicillin] (concentration: 25 µM) | 0.988 ± 0.012 | 0.866 ± 0.063 |
| CNCC[C@H](Oc1cccc2ccccc12)c1cccs1 [Duloxetine·HCl] (concentration: 25 µM) | 1.02 ± 0.069 | 0.353 ± 0.073 |
| O=C1CCc2ccc(OCCCCN3CCN(c4cccc(Cl)c4Cl)CC3)cc2N1 [Aripiprazole] (concentration: 25 µM) | 1.02 ± 0.037 | 0.89 ± 0.092 |
| C[C@]12C=CC(=O)N[C@@H]1CC[C@@H]1[C@@H]2CC[C@]2(C)[C@@H](C(=O)Nc3cc(C(F)(F)F)ccc3C(F)(F)F)CC[C@@H]12 [Dutasteride] (concentration: 25 µM) | 0.983 ± 0.052 | 0.636 ± 0.17 |
| CC(=O)NS(=O)(=O)c1ccc(N)cc1 [Sulfacetamide·Na] (concentration: 25 µM) | 0.951 ± 0.038 | 0.78 ± 0.07 |
| CO[C@H]1O[C@@H]2O[C@@]3(C)CC[C@H]4[C@H](C)CC[C@@H]([C@H]1C)[C@@]24OO3 [Artemether] (concentration: 25 µM) | 0.912 ± 0.047 | 0.632 ± 0.0091 |
| CC(c1cc2ccccc2s1)N(O)C(N)=O (stereo not given) [Zileuton] (concentration: 25 µM) | 1 ± 0.038 | 0.839 ± 0.068 |
| O=C(O)c1ccc(-n2nc(-c3ccccc3O)nc2-c2ccccc2O)cc1 [Deferasirox] (concentration: 2.5 µM) | 1.07 ± 0.021 | 0.636 ± 0.039 |
| CCCCc1ncc(/C=C(\Cc2cccs2)C(=O)O)n1Cc1ccc(C(=O)O)cc1 [Eprosartan Mesylate] (concentration: 25 µM) | 1.01 ± 0.06 | 0.864 ± 0.071 |
| CC(C)(O/N=C(\C(=O)N[C@@H]1C(=O)N2C(C(=O)[O-])=C(C[n+]3ccccc3)CS[C@H]12)c1csc(N)n1)C(=O)O [Ceftazidime] (concentration: 25 µM) | 0.958 ± 0.011 | 0.884 ± 0.095 |

| Structure (SMILES) | mean cell size (Jurkat [1]) | cell count (Jurkat [2]) |
| --- | --- | --- |
| CN1C(CCl)Nc2cc(Cl)c(S(N)(=O)=O)cc2S1(=O)=O (stereo not given) [Methyclothiazide] (concentration: 25 µM) | 0.982 ± 0.048 | 0.633 ± 0.17 |
| C[C@@H]1C[C@H]2[C@@H]3CCC4=CC(=O)C=C[C@]4(C)[C@@]3(Cl)[C@@H](O)C[C@]2(C)[C@@]1(OC(=O)c1ccco1)C(=O)CCl [Mometasone Furoate] (concentration: 25 µM) | 0.915 ± 0.037 | 0.47 ± 0.17 |
| O=C(O)CCNC(=O)c1ccc(/N=N/c2ccc(O)c(C(=O)O)c2)cc1 [Balsalazide] (concentration: 25 µM) | 0.964 ± 0.013 | 0.669 ± 0.047 |
| NS(=O)(=O)Cc1noc2ccccc12 [Zonisamide] (concentration: 25 µM) | 1 ± 0.05 | 0.561 ± 0.25 |
| CCN(CC)CC#CCOC(=O)C(O)(c1ccccc1)C1CCCCC1 (stereo not given) [Oxybutynin Chloride] (concentration: 25 µM) | 0.904 ± 0.022 | 0.895 ± 0.049 |
| CN1CCN(C2=Nc3cc(Cl)ccc3Nc3ccccc32)CC1 [Clozapine] (concentration: 25 µM) | 0.966 ± 0.025 | 0.494 ± 0.17 |
| O=C(O)c1cc(=O)c2c(OCC(O)COc3cccc4oc(C(=O)O)cc(=O)c34)cccc2o1 [Cromolyn·Na (Disodium Cromoglycate)] (concentration: 25 µM) | 0.9231 ± 0.0045 | 1.05 ± 0.096 |
| O=c1[nH]c(=O)n([C@H]2C[C@H](O)[C@@H](CO)O2)cc1F [Floxuridine] (concentration: 25 nM) | 1.06 ± 0.063 | 0.178 ± 0.096 |
| OC[C@H]1O[C@@H](n2cnc3c2N=CNC[C@H]3O)C[C@@H]1O [Pentostatin] (concentration: 25 µM) | 0.959 ± 0.029 | 1.14 ± 0.024 |
| Nc1ncn([C@H]2C[C@H](O)[C@@H](CO)O2)c(=O)n1 [Decitabine] (concentration: 2.5 µM) | 1 ± 0.018 | 0.363 ± 0.035 |
| CO/N=C(\C(=O)N[C@@H]1C(=O)N2C(C(=O)[O-])=C(C[N+]3(C)CCCC3)CS[C@H]12)c1csc(N)n1 [Cefepime·HCl Hydrate] (concentration: 25 µM) | 1.02 ± 0.046 | 0.826 ± 0.045 |
| COc1ccc2c(c1)c(CC(=O)O)c(C)n2C(=O)c1ccc(Cl)cc1 [Indomethacin] (concentration: 25 µM) | 0.971 ± 0.046 | 0.482 ± 0.087 |
| C=CC1=C(C(=O)O)N2C(=O)[C@@H](NC(=O)/C(=N\O)c3csc(N)n3)[C@H]2SC1 [Cefdinir] (concentration: 25 µM) | 0.976 ± 0.059 | 0.765 ± 0.12 |
| C[C@]12CCC3=C4CCC(=O)C=C4CC[C@H]3[C@@H]1CC[C@@]2(O)CC#N [Dienogest] (concentration: 25 µM) | 0.963 ± 0.035 | 0.827 ± 0.15 |
| CC(C)C[C@H](NC(=O)[C@@H](COC(C)(C)C)NC(=O)[C@H](Cc1ccc(O)cc1)NC(=O)[C@H](CO)NC(=O)[C@H](Cc1c[nH]c2ccccc12)NC(=O)[C@H](Cc1cnc[nH]1)NC(=O)[C@@H]1CCC(=O)N1)C(=O)N[C@@H](CCCNC(=N)N)C(=O)N1CCC[C@H]1C(=O)NNC(N)=O [Goserelin Acetate] (concentration: 25 µM) | 0.953 ± 0.045 | 1.044 ± 0.003 |
| CN(C)CCc1c[nH]c2ccc(C[C@H]3COC(=O)N3)cc12 [Zolmitriptan] (concentration: 25 µM) | 0.996 ± 0.017 | 0.419 ± 0.11 |
| Cn1nnc2c(C(N)=O)ncn2c1=O [Temozolomide] (concentration: 25 µM) | 0.959 ± 0.052 | 0.543 ± 0.12 |
| CC(=O)O[C@@]12CO[C@@H]1C[C@H](O)[C@@]1(C)C(=O)[C@H](O)C3=C(C)[C@@H](OC(=O)[C@H](O)[C@@H](NC(=O)OC(C)(C)C)c4ccccc4)C[C@@](O)([C@@H](OC(=O)c4ccccc4)[C@H]21)C3(C)C [Docetaxel (Taxotere)] (concentration: 25 nM) | 1.14 ± 0.035 | 0.518 ± 0.052 |
| Nc1ncnc2c1ncn2[C@@H]1O[C@H](CO)[C@@H](O)[C@H]1O [Adenosine] (concentration: 25 µM) | 1 ± 0.041 | 0.73 ± 0.082 |
| CCC(=O)O[C@]1(C(=O)CCl)[C@@H](C)C[C@H]2[C@@H]3CCC4=CC(=O)C=C[C@]4(C)[C@@]3(F)[C@@H](O)C[C@@]21C [Clobetasol Propionate] (concentration: 25 µM) | 0.898 ± 0.015 | 0.881 ± 0.18 |
| CCN(CC)CCOC(=O)C1(C2CCCCC2)CCCCC1 [Dicyclomine·HCl] (concentration: 25 µM) | 0.9222 ± 0.0091 | 0.922 ± 0.054 |
| CN(Cc1cnc2nc(N)nc(N)c2n1)c1ccc(C(=O)N[C@@H](CCC(=O)O)C(=O)O)cc1 [Methotrexate] (concentration: 25 nM) | 1.16 ± 0.035 | 0.499 ± 0.093 |
| CN(C)CCC=C1c2ccccc2CCc2ccccc21 [Amitriptyline·HCl] (concentration: 25 µM) | 0.915 ± 0.037 | 0.798 ± 0.033 |
| NCCCC(O)(P(=O)(O)O)P(=O)(O)O [Alendronate·Na Trihydrate] (concentration: 25 µM) | 0.927 ± 0.043 | 0.282 ± 0.11 |
| CC(CN(C)C)CN1c2ccccc2CCc2ccccc21 (stereo not given) [Trimipramine Maleate] (concentration: 25 µM) | 1.02 ± 0.022 | 0.834 ± 0.056 |
